This is an account of results in PubChem BioAssay (NCI).

About 83,000 compounds went through this panel and 20% of them were active in at least one assay; those are over-represented in the sample as a whole.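 96-well plates, one dose, 48 hours. Percent growth reported; active if below 10.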 A number with no mark means an inactive call.

The test system of this experiment is HOP-92 NSCLC. Nature of the experiment: NCI-60 one-dose screen, 48 h (100 = growth as untreated, 0 = no growth, -100 = all killed). The settings on record: 10 µM unless noted.
Turning to `COc1cc(-c2nc(C(=O)NCC(=O)NO)nn2-c2ccc(Cl)cc2)cc(OC)c1OC`, the growth was 86.5%. Under `C=C1C(=O)O[C@H]2[C@H]1CC/C(C=Nc1ccc(C(F)(F)F)cc1N)=C\CC[C@@]1(C)O[C@@H]21` stands 27%; under `CSc1nc(NCCO)c(C#N)c(-c2cccc([N+](=O)[O-])c2)n1`, 79.4%.

Turning to `Cn1c(=O)[nH]c(=O)c2nc(CCC(=O)NCCC(=O)O)c(=O)[nH]c21`, the growth is 98.2%. For `C=CC(=O)Nc1cccc(-c2nc(SC)nc(Nc3ccccc3OC)c2C#N)c1`, the growth is 31%. Turning to `CC1=C[C@H]2c3c(c(O)c(O)c4oc5c(C)cccc5c(=O)c34)[C@H](c3cc(O)c(O)c4oc5c(C)cccc5c(=O)c34)[C@H]2C(C)(C)C1`, the growth is 20.9%. `COc1ccc(/C=C(\C#N)C(=O)Nc2cccc(Nc3nc(SC)nc(-c4cccc([N+](=O)[O-])c4)c3C#N)c2)cc1OC`: the growth is 111%.

As to `CCN(CC)c1ccc(/C=N\NC(=O)/C=C/C=C/c2ccc3c(c2)OCO3)c(O)c1`, the growth was 48.4%. As for `CC(C)(C)c1cc(/C=N\NC(=O)/C=C/C=C/c2ccc3c(c2)OCO3)c(O)c(C(C)(C)C)c1`, the growth was 88.5%.

Turning to `CN(C)CCCNc1c2ccccc2nc2ccccc12`, the growth was 180%.

For the compound `CN1CCN(c2nc(NCCCCNc3ccnc4cc(Cl)ccc34)c3ccccc3n2)CC1`, the growth was 54.8%. Under `COc1cc2c(cc1-c1c(C)noc1C)ncc1nc(C3CCOCC3)n([C@@H](C)COC(F)F)c12` stands 31.8%.
